# Unmarked numbers belong to inactive results.
# How the values were obtained:
# Assay in all cases: log2 ratio of Biotin-Ahx-Ub-VS probe labelling (fragment/DMSO); higher = less target engagement (more negative = stronger competition), active = hit call of the paper (q ≤ 0.05, log2 ratio ≤ -1)
# Conditions in all cases: compound concentration: 200 uM; treatment time: 3 h
# USP16 = USP16 (UniProt Q9Y5T5)
# Outline: (§1)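 Using Biotin-Ahx-Ub-VS at 0.5 µM final for 1 h, DUBs were labelled in HEK293T lysate (495 µg per sample) that had first been treated in triplicate with fragment at 200 µM or vehicle for 3 h. NeutrAvidin enrichment, LysC and trypsin digestion and diaPASEF LC-MS/MS followed. Spectronaut label-free quantities were global-median-normalised. Values are average log2 fragment/vehicle ratios by unpaired t-test, using proteins with ≥2 unique peptides.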
# USP19 = molecular target: T1, USP19 (UniProt O94966)
# T1 sequence (whole entry): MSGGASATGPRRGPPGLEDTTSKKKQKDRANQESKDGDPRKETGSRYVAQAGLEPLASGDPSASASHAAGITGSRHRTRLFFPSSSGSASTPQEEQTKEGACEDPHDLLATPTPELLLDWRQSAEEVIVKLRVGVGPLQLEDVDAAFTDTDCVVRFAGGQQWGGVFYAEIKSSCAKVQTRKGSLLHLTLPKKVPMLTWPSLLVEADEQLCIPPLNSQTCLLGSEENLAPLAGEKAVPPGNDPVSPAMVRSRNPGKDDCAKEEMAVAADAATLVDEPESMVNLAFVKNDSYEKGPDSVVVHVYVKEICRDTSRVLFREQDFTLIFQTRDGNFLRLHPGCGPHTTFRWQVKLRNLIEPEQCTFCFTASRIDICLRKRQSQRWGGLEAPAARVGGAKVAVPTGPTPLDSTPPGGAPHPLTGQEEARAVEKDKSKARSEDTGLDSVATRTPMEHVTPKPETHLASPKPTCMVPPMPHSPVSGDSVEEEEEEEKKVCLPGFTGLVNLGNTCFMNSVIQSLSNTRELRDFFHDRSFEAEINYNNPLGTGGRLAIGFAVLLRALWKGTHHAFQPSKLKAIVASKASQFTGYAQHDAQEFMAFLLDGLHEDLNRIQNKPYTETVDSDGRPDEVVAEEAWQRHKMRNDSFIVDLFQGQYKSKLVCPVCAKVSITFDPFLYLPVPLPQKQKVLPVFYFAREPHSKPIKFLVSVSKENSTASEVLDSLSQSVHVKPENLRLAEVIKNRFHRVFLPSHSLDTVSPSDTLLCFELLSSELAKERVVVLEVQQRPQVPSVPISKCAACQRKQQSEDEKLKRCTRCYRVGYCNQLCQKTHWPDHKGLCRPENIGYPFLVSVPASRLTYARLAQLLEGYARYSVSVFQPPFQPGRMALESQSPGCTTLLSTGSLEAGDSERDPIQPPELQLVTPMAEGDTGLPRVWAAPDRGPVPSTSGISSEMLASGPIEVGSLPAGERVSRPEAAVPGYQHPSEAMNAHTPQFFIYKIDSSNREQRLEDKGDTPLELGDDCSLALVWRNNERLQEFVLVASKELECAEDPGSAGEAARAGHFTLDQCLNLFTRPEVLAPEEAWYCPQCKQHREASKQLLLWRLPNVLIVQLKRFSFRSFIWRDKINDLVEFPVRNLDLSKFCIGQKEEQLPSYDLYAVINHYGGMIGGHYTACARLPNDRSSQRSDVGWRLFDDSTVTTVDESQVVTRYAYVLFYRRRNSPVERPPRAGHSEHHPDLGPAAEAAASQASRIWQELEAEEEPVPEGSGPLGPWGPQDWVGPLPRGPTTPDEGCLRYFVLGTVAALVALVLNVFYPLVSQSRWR
# Outline: as §1
# USP24 = USP24 (UniProt Q9UPU5)
# Chain of USP24 (Q9UPU5 whole entry): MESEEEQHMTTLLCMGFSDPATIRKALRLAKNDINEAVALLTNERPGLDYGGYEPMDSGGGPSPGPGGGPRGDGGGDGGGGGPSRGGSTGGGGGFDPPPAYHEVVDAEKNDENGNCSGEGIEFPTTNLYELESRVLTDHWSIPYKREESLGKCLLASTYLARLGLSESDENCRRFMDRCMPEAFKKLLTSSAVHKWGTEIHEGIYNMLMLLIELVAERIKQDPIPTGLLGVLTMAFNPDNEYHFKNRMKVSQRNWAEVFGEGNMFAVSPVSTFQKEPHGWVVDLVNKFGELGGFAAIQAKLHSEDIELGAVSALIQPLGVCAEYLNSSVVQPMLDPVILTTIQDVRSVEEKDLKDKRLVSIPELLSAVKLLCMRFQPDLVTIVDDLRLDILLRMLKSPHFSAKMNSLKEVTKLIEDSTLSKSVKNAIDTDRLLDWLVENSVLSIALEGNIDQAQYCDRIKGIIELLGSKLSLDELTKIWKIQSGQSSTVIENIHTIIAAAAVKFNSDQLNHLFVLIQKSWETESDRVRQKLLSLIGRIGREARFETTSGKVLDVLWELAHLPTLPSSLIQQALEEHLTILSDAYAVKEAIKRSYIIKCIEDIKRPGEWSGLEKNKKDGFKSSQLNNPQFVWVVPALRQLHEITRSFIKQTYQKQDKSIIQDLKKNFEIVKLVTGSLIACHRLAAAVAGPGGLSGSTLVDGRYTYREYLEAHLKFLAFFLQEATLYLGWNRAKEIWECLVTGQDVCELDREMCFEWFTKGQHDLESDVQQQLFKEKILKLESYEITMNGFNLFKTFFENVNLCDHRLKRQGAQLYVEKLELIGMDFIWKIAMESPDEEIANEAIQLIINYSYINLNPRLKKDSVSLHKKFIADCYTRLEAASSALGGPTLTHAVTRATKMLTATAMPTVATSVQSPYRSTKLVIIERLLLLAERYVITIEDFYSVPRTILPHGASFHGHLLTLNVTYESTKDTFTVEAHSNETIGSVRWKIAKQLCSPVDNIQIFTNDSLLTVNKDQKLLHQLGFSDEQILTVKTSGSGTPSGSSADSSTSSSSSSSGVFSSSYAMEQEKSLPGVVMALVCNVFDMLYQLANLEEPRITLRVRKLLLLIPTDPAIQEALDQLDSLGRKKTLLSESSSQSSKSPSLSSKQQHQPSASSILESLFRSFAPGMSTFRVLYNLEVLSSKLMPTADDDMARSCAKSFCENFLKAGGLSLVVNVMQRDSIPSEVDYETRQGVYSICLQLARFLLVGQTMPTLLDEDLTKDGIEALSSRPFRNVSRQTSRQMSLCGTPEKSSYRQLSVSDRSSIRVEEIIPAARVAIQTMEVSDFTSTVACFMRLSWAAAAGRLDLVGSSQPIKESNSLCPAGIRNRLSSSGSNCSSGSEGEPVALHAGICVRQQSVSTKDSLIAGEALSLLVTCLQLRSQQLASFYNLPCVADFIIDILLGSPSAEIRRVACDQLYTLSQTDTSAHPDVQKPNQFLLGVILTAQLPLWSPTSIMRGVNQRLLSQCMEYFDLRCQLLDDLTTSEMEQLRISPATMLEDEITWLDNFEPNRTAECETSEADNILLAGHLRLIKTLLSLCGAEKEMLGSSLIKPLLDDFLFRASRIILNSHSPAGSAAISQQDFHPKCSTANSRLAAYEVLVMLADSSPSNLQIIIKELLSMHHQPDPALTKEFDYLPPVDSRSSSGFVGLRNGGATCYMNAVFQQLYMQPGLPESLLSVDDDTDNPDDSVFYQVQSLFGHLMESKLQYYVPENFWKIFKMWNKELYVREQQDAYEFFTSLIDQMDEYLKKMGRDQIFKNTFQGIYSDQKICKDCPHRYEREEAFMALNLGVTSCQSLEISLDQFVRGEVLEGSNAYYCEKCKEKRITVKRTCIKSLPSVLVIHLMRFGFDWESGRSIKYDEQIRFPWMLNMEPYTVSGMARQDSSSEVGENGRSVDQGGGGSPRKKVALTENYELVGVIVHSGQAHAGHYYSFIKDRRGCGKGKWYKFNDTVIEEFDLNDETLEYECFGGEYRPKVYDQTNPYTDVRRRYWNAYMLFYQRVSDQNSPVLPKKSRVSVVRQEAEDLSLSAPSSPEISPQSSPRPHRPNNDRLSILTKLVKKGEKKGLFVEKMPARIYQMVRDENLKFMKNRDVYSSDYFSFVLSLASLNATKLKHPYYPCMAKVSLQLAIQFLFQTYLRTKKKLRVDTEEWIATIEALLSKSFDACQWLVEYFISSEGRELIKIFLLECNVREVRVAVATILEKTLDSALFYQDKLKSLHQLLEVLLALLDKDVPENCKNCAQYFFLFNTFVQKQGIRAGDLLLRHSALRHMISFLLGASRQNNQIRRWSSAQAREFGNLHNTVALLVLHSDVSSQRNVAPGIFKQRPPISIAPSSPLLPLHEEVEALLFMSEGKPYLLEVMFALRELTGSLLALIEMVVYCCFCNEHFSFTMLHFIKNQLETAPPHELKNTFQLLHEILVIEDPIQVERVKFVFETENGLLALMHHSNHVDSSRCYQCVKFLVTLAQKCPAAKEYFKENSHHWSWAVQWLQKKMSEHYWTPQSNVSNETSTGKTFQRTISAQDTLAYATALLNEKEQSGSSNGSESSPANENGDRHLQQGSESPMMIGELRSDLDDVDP
# Outline: as §1
# USP25 = molecular target: T2, USP25 (UniProt Q9UHP3)
# T2 sequence (whole entry): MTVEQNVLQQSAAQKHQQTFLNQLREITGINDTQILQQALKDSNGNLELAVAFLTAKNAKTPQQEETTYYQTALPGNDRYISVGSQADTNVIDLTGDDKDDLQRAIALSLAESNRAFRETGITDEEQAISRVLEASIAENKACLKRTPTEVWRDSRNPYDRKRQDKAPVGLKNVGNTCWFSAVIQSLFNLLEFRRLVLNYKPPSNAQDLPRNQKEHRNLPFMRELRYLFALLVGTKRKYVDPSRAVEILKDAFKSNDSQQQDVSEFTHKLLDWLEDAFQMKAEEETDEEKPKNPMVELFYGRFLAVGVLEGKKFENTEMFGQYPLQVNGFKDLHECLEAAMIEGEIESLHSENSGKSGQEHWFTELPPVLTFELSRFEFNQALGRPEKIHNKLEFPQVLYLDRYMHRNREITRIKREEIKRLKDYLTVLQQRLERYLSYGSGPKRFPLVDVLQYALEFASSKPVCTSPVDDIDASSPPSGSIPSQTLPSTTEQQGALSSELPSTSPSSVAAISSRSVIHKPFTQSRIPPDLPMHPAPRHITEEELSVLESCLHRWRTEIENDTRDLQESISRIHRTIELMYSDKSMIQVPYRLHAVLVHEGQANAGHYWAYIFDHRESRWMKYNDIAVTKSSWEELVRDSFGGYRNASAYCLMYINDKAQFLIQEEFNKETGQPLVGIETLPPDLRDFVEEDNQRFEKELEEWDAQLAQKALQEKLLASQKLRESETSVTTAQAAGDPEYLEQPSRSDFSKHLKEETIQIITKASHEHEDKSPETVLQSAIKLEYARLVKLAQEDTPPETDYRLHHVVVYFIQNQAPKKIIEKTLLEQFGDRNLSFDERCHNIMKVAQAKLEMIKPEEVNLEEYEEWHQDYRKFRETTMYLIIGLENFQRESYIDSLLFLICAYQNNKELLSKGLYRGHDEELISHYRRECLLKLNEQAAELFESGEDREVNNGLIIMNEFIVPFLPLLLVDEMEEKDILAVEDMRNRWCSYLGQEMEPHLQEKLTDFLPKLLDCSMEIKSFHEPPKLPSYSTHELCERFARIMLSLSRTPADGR
# Outline: as §1
# USP28 = molecular target: T3, USP28 (UniProt Q96RU2)
# T3 sequence (whole entry): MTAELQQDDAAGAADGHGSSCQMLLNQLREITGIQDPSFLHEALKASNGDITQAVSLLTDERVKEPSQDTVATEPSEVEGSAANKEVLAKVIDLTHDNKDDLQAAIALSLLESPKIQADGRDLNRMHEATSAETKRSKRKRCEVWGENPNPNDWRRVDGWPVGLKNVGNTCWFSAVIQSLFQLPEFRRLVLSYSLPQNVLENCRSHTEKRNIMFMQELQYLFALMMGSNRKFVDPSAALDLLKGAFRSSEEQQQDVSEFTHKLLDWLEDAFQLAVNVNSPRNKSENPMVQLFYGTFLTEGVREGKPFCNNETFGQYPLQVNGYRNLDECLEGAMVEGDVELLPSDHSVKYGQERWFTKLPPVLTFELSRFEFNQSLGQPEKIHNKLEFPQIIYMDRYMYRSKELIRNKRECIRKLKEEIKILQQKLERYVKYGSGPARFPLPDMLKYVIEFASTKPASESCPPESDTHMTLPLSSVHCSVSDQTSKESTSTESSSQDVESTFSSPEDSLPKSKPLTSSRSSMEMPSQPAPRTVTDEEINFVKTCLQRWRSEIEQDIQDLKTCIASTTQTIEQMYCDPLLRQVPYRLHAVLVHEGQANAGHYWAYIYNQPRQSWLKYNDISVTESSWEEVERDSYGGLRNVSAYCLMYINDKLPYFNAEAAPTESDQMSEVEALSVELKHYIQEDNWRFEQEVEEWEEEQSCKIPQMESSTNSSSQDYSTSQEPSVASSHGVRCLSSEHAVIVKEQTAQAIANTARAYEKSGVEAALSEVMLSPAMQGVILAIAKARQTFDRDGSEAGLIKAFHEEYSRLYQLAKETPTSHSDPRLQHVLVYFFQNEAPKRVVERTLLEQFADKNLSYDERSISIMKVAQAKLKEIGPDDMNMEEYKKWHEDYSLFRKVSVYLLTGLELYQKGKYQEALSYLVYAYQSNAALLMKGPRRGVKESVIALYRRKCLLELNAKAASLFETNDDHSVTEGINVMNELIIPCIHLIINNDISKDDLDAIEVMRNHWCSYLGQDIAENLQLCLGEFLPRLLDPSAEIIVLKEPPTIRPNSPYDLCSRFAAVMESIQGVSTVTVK
# Outline: as §1
# Chain of USP16 (Q9Y5T5 whole entry, looked up, the tested form may be a part): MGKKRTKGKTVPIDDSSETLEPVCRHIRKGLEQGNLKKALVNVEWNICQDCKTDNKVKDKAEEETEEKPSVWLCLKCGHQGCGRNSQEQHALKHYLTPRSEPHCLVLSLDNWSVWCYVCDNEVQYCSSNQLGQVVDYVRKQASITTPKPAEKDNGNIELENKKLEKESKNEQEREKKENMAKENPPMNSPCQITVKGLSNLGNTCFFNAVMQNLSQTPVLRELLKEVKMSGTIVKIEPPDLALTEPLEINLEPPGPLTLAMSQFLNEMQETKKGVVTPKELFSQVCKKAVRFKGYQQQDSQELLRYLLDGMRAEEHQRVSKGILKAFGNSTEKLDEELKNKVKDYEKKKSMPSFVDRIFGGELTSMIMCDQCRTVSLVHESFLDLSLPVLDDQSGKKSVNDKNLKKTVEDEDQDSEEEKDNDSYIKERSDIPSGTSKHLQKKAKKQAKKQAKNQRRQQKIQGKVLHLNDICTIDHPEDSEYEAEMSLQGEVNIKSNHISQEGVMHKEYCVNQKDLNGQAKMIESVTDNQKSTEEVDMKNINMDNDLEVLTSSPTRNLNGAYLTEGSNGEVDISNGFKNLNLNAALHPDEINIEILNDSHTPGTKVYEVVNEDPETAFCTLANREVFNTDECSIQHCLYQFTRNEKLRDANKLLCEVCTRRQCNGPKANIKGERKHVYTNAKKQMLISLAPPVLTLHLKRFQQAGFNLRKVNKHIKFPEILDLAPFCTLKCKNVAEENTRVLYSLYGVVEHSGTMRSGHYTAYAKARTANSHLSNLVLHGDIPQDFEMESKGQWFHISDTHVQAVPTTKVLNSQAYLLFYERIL
smiles,measurement,setting,value
O=C(CCl)Nc1cccc(C(=O)N2CCSCC2)c1,log2 ratio of Biotin-Ahx-Ub-VS probe labelling,USP16,-0.0446
same,log2 ratio of Biotin-Ahx-Ub-VS probe labelling,USP19,-0.239
same,log2 ratio of Biotin-Ahx-Ub-VS probe labelling,USP24,-0.522
same,log2 ratio of Biotin-Ahx-Ub-VS probe labelling,USP25,-1.17 (active)
same,log2 ratio of Biotin-Ahx-Ub-VS probe labelling,USP28,-0.818
